# Source: PubChem BioAssay AID651822 (The Scripps Research Institute Molecular Screening Center, 2012)
# The whole screen tested about 2,300 compounds, of which about 970 (42%) were called active. Cut-off read from the data, not from the text of the source: active = inhibition above about 4.5%; inactive = the rest. The set was probably picked from earlier hits. The list is a sample of the results.
# Tested on: Methionine sulfoxide reductase A (Bos taurus)
# Assay: methionine sulfoxide reductase A inhibition – biochemical, absorbance, bovine, HTS, confirmation (AID 651822);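 note: coupled to thioredoxin reductase with NADPH and selenocystamine and DMSO as substrate; 0% = vehicle only and 100% = full effect of reference inhibitor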
# Settings: purified bovine MsrA, absorbance read-out; at 15.5 µM; stronger effect = higher value
row,SMILES,inhibition
1,COc1ccc(C(=O)C2CCCN(Cc3ccc(C)s3)C2)cc1OC (stereo not drawn),-0.82% (inactive)
2,CCCCC(=O)N/N=C/c1c(O)n(CC)c(=S)n(CC)c1=O,6.08% (active)
3,CCOc1ccc(-c2cc(C)[n+](CCN(CC)CC)c(-c3ccc(OCC)cc3)c2)cc1,3.69% (inactive)
